Compounds with a hit are over-represented: about 9.9% of the library has one in this group of screens.
KDM4E inh: JMJD2E (human) inhibition; B2RXH2; JMJD2E catalytic domain, FDH-coupled NADH fluorescence (FDH is formaldehyde dehydrogenase); Potency, µM (titrated, usually from 57.1 µM), inactives show at the top dose activity change, negative = inhibition, actives largely listed as inhibitors; 1.6% of 230,000 active; AID 2147;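 also: 0% = wells with enzyme and -100% = buffer wells without enzyme; nearly all actives have a fitted effect of over 50% in size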
HPGD block: inhibitors of human 15-hydroxyprostaglandin dehydrogenase (HPGD) | P15428 | purified HPGD, NADH fluorescence kinetic, PGE2 substrate | Potency, µM, for the others: at the top dose activity change, negative = inhibition, hits mostly inhibitors | 4.3% of 150,000 active | AID 894
Target sequence (P15428 whole entry, looked up): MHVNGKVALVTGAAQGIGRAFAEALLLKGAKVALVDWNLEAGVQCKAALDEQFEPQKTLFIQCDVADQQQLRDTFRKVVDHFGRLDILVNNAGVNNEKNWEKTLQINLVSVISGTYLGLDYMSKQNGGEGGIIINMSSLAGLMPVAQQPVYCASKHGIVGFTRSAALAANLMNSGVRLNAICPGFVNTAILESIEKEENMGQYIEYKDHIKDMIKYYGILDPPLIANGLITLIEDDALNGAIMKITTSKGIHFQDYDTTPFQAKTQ
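NADH formation kinetics: reaction with 30 uM PGE2 and 1 mM NAD+ (final), 20 nM enzyme, Tris-HCl pH 8 with Tween 20, after 15 min compound preincubation at room temperature. Fluorescence change, last versus first of five reads.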
Tau ThT inhib: inhibitors of human tau fibril formation, thioflavin T binding; P10636; recombinant tau K18 P301L, heparin-induced fibrillization, ThT fluorescence; Potency, µM (titrated, usually from 57.4 µM), for inactives: top-dose activity, negative = inhibition, usual class: inhibitors; 2.1% of 270,000 active; AID 1460; active = well fitted curve in the direction sought with a large enough effect; inconclusive = small, poorly fitted or top-dose-only effect, or another doubt; inactive = no such curve, though single readings can be large; an effect the other way counts as inactive or inconclusive; also: nearly all actives have a fitted effect of over 55% in size
Target sequence (P10636 561-689 P618L limits assumed): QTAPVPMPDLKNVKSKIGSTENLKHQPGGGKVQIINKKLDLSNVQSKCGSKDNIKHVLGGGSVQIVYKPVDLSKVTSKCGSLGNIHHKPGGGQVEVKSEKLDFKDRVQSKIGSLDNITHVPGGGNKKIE
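Fibril formation assay: tau K18 P301L at 15 uM with trace Alexa 594 label, heparin inducer 20 uM, pH 7 sodium acetate buffer, 37 C for 6 hr; endpoint ThT signal.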
ALDH1A1 inh: inhibitors of human aldehyde dehydrogenase 1A1. P00352. Purified ALDH1A1, NADH fluorescence, propionaldehyde substrate. Potency, µM (top dose mostly 75.3 µM), inactives show at the highest dose activity, negative = inhibition, usual class: inhibitors. 7.3% of 220,000 active. AID 1030;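 also: plate controls were no enzyme wells and a reference inhibitor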
Tau fibril FP: tau fibrillization inhibition (FP); P10636; K18 P301L tau heparin fibrillization, Alexa594 FP, 6 h; Potency, µM (top dose mostly 57.7 µM), inactives show at the top dose activity, negative = inhibition, actives largely listed as inhibitors; 0.39% of 280,000 active; AID 1468; active = well fitted curve in the direction sought with a large enough effect; inconclusive = small, poorly fitted or top-dose-only effect, or another doubt; inactive = no such curve, though single readings can be large; an effect the other way counts as inactive or inconclusive; also: nearly all actives have a fitted effect of over 55% in size
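Human tau K18 […] P301L fragment, 15 uM unlabeled plus 0.24 uM Alexa 594-labeled tau (final), with compound and 20 uM heparin in 100 mM sodium acetate pH 7; 6 hr at 37 C, then Alexa 594 FP read.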
Tau fluor cs: counter-screen for tau fibril formation inhibitors | 0.93% of 280,000 active | tau K18 P301L (four-repeat tau fragment) Alexa594 fluorescence, heparin fibrillization | Potency, µM (series often up to 57.7 µM), inactives show top-dose activity change, negative = decrease; active = well fitted curve in the direction sought with a large enough effect; inconclusive = small, poorly fitted or top-dose-only effect, or another doubt; inactive = no such curve, though single readings can be large; an effect the other way counts as inactive or inconclusive; also: nearly all actives have a fitted effect of over 55% in size
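Human K18 P301L tau (15 uM unlabeled plus 0.24 uM Alexa 594-labeled, final) in 100 mM sodium acetate pH 7 was mixed with compound and 20 uM heparin and incubated 6 hr at 37 C.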
* marks the source's active call; other numbers are inactive results; ? = inconclusive; · = no result given; [ ] = another dose, or the depositor's remark. Unless noted, calls follow the shape of the dose curve; as a rule, active = well fitted inhibition curve with a large enough effect (not every such curve was filed as active); inconclusive = small, poorly fitted or top-dose-only effect, or another doubt; inactive = no such curve, though single readings can be large or run the other way. Unless noted, % is scaled to controls: 0 for no effect and ±100 for the full control effect; potency is read from the fitted curve at half-maximal effect.

SMILES	KDM4E inh	HPGD block	Tau ThT inhib	ALDH1A1 inh	Tau fibril FP	Tau fluor cs
COc1ccc(N2CC(NC(=O)C3CC3)CC2=O)cc1OC (stereo unspecified)	·	·	-7.0%	·	-5.8%	-2.5%
COc1cc(CCC(=O)Nc2ccc(Br)c(C(F)(F)F)c2)cc(OC)c1OC	0.7%	-9.2%	-14.3%	0.1%	?	?
O=C1CCC(=O)N1c1cccc(OS(=O)(=O)c2ccccc2)c1	13.4%	-6.2%	3.6%	0.355µM*	4.8%	3.6%
COc1ccc(NC(=S)Nc2ccccc2)cc1	-3.3%	-1.2%	0.7%	4.3%[13.5 µM]	3.3%	-1.4%
CCOc1ccc(Oc2c(/C=N/NC(N)=O)c(C)nn2-c2ccccc2)cc1	3.6%	-8.1%	-1.6%	31.6µM*	11.1%	-11.6%
COc1cc(CN(C(=O)COc2ccc(Br)cc2)c2ccccn2)cc(OC)c1OC	·	·	-5.6%	·	2.9%	-7.4%
Cc1ccc(NC(=O)C2CCCN2C(=O)OC(C)(C)C)cc1C (stereo unspecified)	3.3%	·	-0.5%	·	-4.2%	0.3%
O=S(=O)(c1ccccc1)N1CCN(C2CCCCCCC2)CC1	4.6%	-9.7%	1.8%	?	1.0%	-4.9%
O=C(Cn1c(=O)c2cccn2c2ccc(F)cc21)NCc1cccc(Cl)c1	·	·	-5.4%	·	-17.2%	-16.2%
Cn1cc(C2=C(c3cn(CCCSC(=N)N)c4ccccc34)C(=O)NC2=O)c2ccccc21	-5.7%	-7.7%	3.16µM*	-5.0%	?	12.6µM*[quencher]
COCC(C)N=C1NN=C(c2c[nH]c3ccccc23)CS1 (stereo unspecified)	11.1%	-25.2%	6.7%	15.5%	9.7%	9.9%
CC1CCCC(C)N1C(=O)c1cc(-c2cccs2)on1 (stereo unspecified)	-6.9%	14.1µM*	-4.0%	-2.5%	-2.0%	3.4%
Cc1ccc(NC(=O)Cn2ccsc2=N)c([N+](=O)[O-])c1	-4.7%	·	1.0%	7.08µM*	3.3%	-3.2%
O=C(Nc1ccc(Oc2ccccc2)cc1)C1CCCO1 (stereo unspecified)	7.7%	11.2µM*	-4.8%	-5.8%	2.4%	-4.1%
CC[n+]1c(/C=C/Nc2ccccc2)sc2ccccc21	-2.8%	-6.6%	?	-2.8%	0.6%	28.2µM*[fluorescent]
COc1cccc(-c2nc(SCC(=O)Nc3ccc4c(c3)OCCO4)c(-c3ccccc3)[nH]2)c1	·	·	?	·	-10.5%	5.62µM*[quencher]
CCOC(=O)SC1=N/C(=C\c2ccc(N(C)C)cc2)C(=O)S1	-0.8%	-21.6%	4.47µM*	5.01µM*	0.6%	-20.7%
Cc1nn(C)c(C)c1S(=O)(=O)NC1CCCC1	-3.6%	-0.7%	-7.1%	-0.7%	6.8%	1.0%
CC(=O)/C(=N\Nc1ccc(C)cc1)Sc1nncn1C	-19.8%	-9.5%	-8.7%	?	-1.2%	1.1%
O=C(CN1CCCCC1)Nc1nnc(-c2ccc([N+](=O)[O-])cc2)s1	-2.1%	-15.0%	12.6µM*	-1.4%	-2.2%	-15.3%
Cc1ccc(C2C(C#N)=C(N)SC(N)=C2C#N)o1	?	?	14.1µM*	?	17.8µM*	?
O=C(c1cccc(F)c1)N1CCC2(CCCN(Cc3ccccc3)C2)CC1	·	-8.9%	·	7.5%	·	·
COc1ccc(C2CC(=O)N3CN(C4CCCCC4)CSC3=C2C#N)c(OC)c1 (stereo unspecified)	·	·	25.1µM*	·	?	-21.5%
O=C(COc1ccc(Cl)cc1)Nc1ccc(-c2nc3ccccc3s2)c(O)c1	·	·	?	·	-2.9%	4.5%
Brc1ccc(-c2cn3nc4c(nc3n2)CCCC4)cc1	?	?	17.8µM*	?	?	?
O=C(CN1C(=O)CSc2ccccc21)NCCC1=CCCCC1	-8.3%	·	-13.7%	-14.0%	-3.7%	-22.6%
COc1ccc(-n2c(-c3ccccc3)cc3c2CCCC3=O)cc1	4.6%	?	5.7%	15.8µM*	-0.1%	-2.5%
BrC(Br)C(Br)Br	·	-2.4%	·	12.4%	·	·
Cc1cc(Cl)ccc1NNC(=O)c1cccs1	-20.7%	·	?	-4.7%	-9.5%	-9.8%
C=CCN1C(=O)S/C(=C/c2ccc(Sc3nc4ccccc4[nH]3)o2)C1=O	-2.0%	-16.2%	?	10µM*	-5.6%	?

Source: PubChem BioAssay (National Center for Advancing Translational Sciences (NCATS))
